Binding signal data for 43 sequences are collected here from PMC10726135, “HNF4α isoforms regulate the circadian balance between carbohydrate and lipid metabolism in the liver”.

In all, about 18,000 sequences were measured (“log2 normalized intensity”: median about 0.39, highest 2% from about 6.6 on). The entries come from a sample that favours the highest values as a whole.

This assay concerns the target T1, HNF4alpha2 (COS-7 nuclear extract) (Homo sapiens, UniProt P41235 1-474).
T1 sequence: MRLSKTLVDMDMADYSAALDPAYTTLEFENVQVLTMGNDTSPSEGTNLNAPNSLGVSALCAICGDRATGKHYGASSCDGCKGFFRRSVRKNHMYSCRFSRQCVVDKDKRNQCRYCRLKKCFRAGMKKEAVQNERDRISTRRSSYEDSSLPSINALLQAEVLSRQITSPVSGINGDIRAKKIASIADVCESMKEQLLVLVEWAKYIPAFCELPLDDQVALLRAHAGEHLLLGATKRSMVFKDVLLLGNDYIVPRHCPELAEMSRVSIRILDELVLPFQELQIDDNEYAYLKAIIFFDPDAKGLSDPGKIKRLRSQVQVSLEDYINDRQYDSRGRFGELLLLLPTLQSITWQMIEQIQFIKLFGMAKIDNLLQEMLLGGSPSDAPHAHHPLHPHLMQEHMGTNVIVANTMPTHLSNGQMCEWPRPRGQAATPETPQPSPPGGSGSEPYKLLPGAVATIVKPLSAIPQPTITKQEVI
The assay is described as follows: protein-binding microarray; COS-7 nuclear extract on double-stranded Agilent 4x180k PBM; binding buffer, salt, pH and temperature not given in the material; high values mean tight binding. The note with it: chain copies: 2; label: 3' end of strand 1 on the slide; dsDNA, one strand shown. In outline: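 Nuclear extracts of COS-7 cells transiently transfected with a human HNF4α isoform were applied to a custom Agilent SurePrint G3 4x180k array bearing ~44,000 double-stranded ~60-nt test sequences, each in quadruplicate. The bound protein was imaged on an Agilent G2565CA scanner at 2-µm resolution. Binding signal is the normalized, background-corrected gProcessedSignal from Agilent software.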
On to “GATAAAGCAGGTTGTACCTTGACCCAAGAAGCCTAGGGAGATTAGAGTATCGGTCGA”, for which the binding signal was found to be 4.88 log2 normalized intensity. In the case of “ATCTGGTGGTGGTTCTTGTTTCATTGCACAGCCTAGGGAGATTAGAGTATCGGTCGA”, the binding signal is 1.84 log2 normalized intensity. Regarding “TTGCATAGGCATTGTCTTGAAAGATAAAGTGCCTAGGGAGATTAGAGTATCGGTCGA”, the binding signal was found to be 0.627 log2 normalized intensity. Consider “ATTGGCTTGGCTGTGTCCCTTGACCAAAGGGCCTAGGGAGATTAGAGTATCGGTCGA”, for which the binding signal is 2.07 log2 normalized intensity. The same measure for “GAATTTCATTTTGCTCTTTGTTCAGATACAGCCTAGGGAGATTAGAGTATCGGTCGA”: 1.33 log2 normalized intensity; for “ATCTCCCAGTTCTTTTGACCTTTGCCTCATGCCTAGGGAGATTAGAGTATCGGTCGA”: 7.95 log2 normalized intensity. The result for “ATGTGGGGCGTGTGTTAGACTTTGGACCTGGCCTAGGGAGATTAGAGTATCGGTCGA” reads 8.86 log2 normalized intensity. The same measure for “CCCTCCCCTCCCCCCACTCAAAATAGGAGTGCCTAGGGAGATTAGAGTATCGGTCGA”: 4.52 log2 normalized intensity. Consider “ATCCCGTGGACTTTGCCTGCCCATCCCGTGGCCTAGGGAGATTAGAGTATCGGTCGA”, for which the binding signal is 3.13 log2 normalized intensity. The result for “ATCCTGCAGTTCCTGATCTTTGACCTGGAGGCCTAGGGAGATTAGAGTATCGGTCGA” reads 5.61 log2 normalized intensity; that for “GCTTATGCATGGGAGATCTTCAGTAAGAGGGCCTAGGGAGATTAGAGTATCGGTCGA”, -0.283 log2 normalized intensity. Take “AGGGATTGTTTAGGTACAAAGTCCATTGGAGCCTAGGGAGATTAGAGTATCGGTCGA”: the binding signal came to 7.7 log2 normalized intensity. With “AGCACCTGAAGAATTTGGACTTTGCACTAAGCCTAGGGAGATTAGAGTATCGGTCGA”, the binding signal is 8.43 log2 normalized intensity. The result for “CAAATGAATAATCCCCTCCTGGACTTTGGTGCCTAGGGAGATTAGAGTATCGGTCGA” reads 4.73 log2 normalized intensity; that for “TACTTTGCTTCCAAGTTATGCAGACCTTTGGCCTAGGGAGATTAGAGTATCGGTCGA”, 2.14 log2 normalized intensity. The result for “CTGGCAAAGCCATGAAGCAATTCTGAGCCCGCCTAGGGAGATTAGAGTATCGGTCGA” reads -0.972 log2 normalized intensity; that for “AGTTTGGTGGACTTTGGCCGTGAAGCCGTCGCCTAGGGAGATTAGAGTATCGGTCGA”, 6.2 log2 normalized intensity. As for “AAGTTCAAGTAGATAAAATCAAACAGATGTGCCTAGGGAGATTAGAGTATCGGTCGA”, the binding signal was 1.02 log2 normalized intensity. The same measure for “TTACTCATGTGGTCCTAAGACTAACCTTTGGCCTAGGGAGATTAGAGTATCGGTCGA”: 3.37 log2 normalized intensity; for “TCTAAGACCCATCCCTCAGGGTCCATATCCGCCTAGGGAGATTAGAGTATCGGTCGA”: 2.84 log2 normalized intensity; for “ATTAACTAACCTTTGAACCAGATGGCCCTCGCCTAGGGAGATTAGAGTATCGGTCGA”: 3.62 log2 normalized intensity. The result for “ACTTTGGACCTTTGTGTGTGTGTGTGTGTGGCCTAGGGAGATTAGAGTATCGGTCGA” reads 3.6 log2 normalized intensity; that for “CAGGCTGTTTTCCTATAGATTTGTTAAATCGCCTAGGGAGATTAGAGTATCGGTCGA”, 1.13 log2 normalized intensity; that for “CCCGCAGTGAGGGACAAGGCTGTCCCCCATGCCTAGGGAGATTAGAGTATCGGTCGA”, 1.6 log2 normalized intensity. The result for “AGGGGCTATTTCTGACCTTTGCACCAGAGAGCCTAGGGAGATTAGAGTATCGGTCGA” reads 6.87 log2 normalized intensity; that for “GAGTCTGTTGTCTAACATTTTTGACCTTCAGCCTAGGGAGATTAGAGTATCGGTCGA”, 4.09 log2 normalized intensity; that for “AACGGTTCAAAGGACAGACTTTGGACCTGGGCCTAGGGAGATTAGAGTATCGGTCGA”, 7.15 log2 normalized intensity. Consider “TGCTAGAGTACTTGGACTTTAACCTTTAGAGCCTAGGGAGATTAGAGTATCGGTCGA”, for which the binding signal came out at 9.24 log2 normalized intensity. For “AGAGCAAGGGTCAAGGGTCATTTGTTTTTAGCCTAGGGAGATTAGAGTATCGGTCGA”, the binding signal is 5.91 log2 normalized intensity.

Consider “GGGGGCAAGGTACACCATCTATGAGCTCAAGCCTAGGGAGATTAGAGTATCGGTCGA”, for which the binding signal was found to be 1.28 log2 normalized intensity. For the sequence “TTGATCCAGGATCCTTCTTGACCAGGCAAGGCCTAGGGAGATTAGAGTATCGGTCGA”, the binding signal turned out to be -0.434 log2 normalized intensity. The same measure for “CATAGCAAGAGTGACCTTTGCTCCAGTTCCGCCTAGGGAGATTAGAGTATCGGTCGA”: 7.45 log2 normalized intensity; for “ATGATTGACAGGTTATTTCAATTACAAAGCGCCTAGGGAGATTAGAGTATCGGTCGA”: 1.06 log2 normalized intensity. The result for “GTCCCAGTAGATAACTTCAAGGAGCTCGGCGCCTAGGGAGATTAGAGTATCGGTCGA” reads -0.627 log2 normalized intensity; that for “AGTCCCTGTCCCTTCTTGGCAAGTTAATGTGCCTAGGGAGATTAGAGTATCGGTCGA”, 1.94 log2 normalized intensity. Turning to “GAAAATATTTCTCTGAACTTTGACCTATAGGCCTAGGGAGATTAGAGTATCGGTCGA”, the binding signal worked out at 8.62 log2 normalized intensity.

“TCTGATACATTGGACAACTGTACTTTGGACGCCTAGGGAGATTAGAGTATCGGTCGA”: the binding signal was found to be 7.2 log2 normalized intensity. The result for “TCCCTCATTAGTAACTCCAGAGATAAGATAGCCTAGGGAGATTAGAGTATCGGTCGA” reads 0.0683 log2 normalized intensity. The same measure for “CATTTTTTTCCACCCTCCCCTCCCCCTCCTGCCTAGGGAGATTAGAGTATCGGTCGA”: 6.28 log2 normalized intensity; for “TCTGACCTCTTTCAAGCCTGAACAAACATGGCCTAGGGAGATTAGAGTATCGGTCGA”: 0.93 log2 normalized intensity. The result for “AGGGTGTTGTGGAATGTGCTTGGACCTGCTGCCTAGGGAGATTAGAGTATCGGTCGA” reads 1.99 log2 normalized intensity; that for “CCTTTGGACTGTCCTTTGCTAGATTCTTTCGCCTAGGGAGATTAGAGTATCGGTCGA”, 2.01 log2 normalized intensity; that for “AAGTCCAGTCTTATCTGAGACTCAAGGCAAGCCTAGGGAGATTAGAGTATCGGTCGA”, -0.968 log2 normalized intensity.
